Structures are written as SMILES. This is part of a sample that, as a whole, favours compounds with a hit. Of some 79,000 tested, about 15% had one in any assay. Values without a mark were called inactive. Activity calls are given as the source filed them. Cut-off read from the data, not from the text of the source: active = growth inhibition above about 70%; inactive = the rest.

The nature of test [1]: NCI Yeast Anticancer Drug Screen. Data for the rad50 strain (AID 155).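 Note: 0% = growth of vehicle-only cultures of the same strain.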 The conditions noted are these: S. cerevisiae rad50 strain growth inhibition, stronger effect = higher value. A digest of the protocol:
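A DNA repair-deficient yeast mutant serves as the test organism; compound-induced growth inhibition is calculated against vehicle-treated cells.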

Test [2] can be described thus: NCI Yeast Anticancer Drug Screen. Data for the mec2-1 strain (AID 157). The note with it: S. cerevisiae mec2-1 strain, stronger effect = higher value. A digest of the protocol: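 Strain: mec2-1 (DNA repair/cell cycle alteration). Compound exposure, then growth measured; inhibition expressed relative to vehicle.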
The nature of test [3]: NCI Yeast Anticancer Drug Screen. Data for the sgs1 mgt1 strain (AID 161).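 Note: 0% = growth of cultures given vehicle only.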 The conditions noted are these: S. cerevisiae sgs1 mgt1 strain, stronger effect = higher value. A digest of the protocol: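 Genetically altered yeast, compound exposure, growth inhibition relative to vehicle.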
A short description of test [4]: NCI Yeast Anticancer Drug Screen. Data for the cln2 rad14 strain (AID 165).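 Note: 0% = growth equal to vehicle treated cultures.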 The conditions noted are these: S. cerevisiae cln2 rad14 strain, stronger effect = higher value. A digest of the protocol:
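Compounds are applied to the cln2 rad14 yeast strain, and growth is then compared with that of vehicle-treated cultures to give inhibition.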

Test [5] can be described thus: NCI Yeast Anticancer Drug Screen. Data for the bub3 strain (AID 167). The note with it: S. cerevisiae bub3 mutant strain, stronger effect = higher value. A digest of the protocol: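 Inhibition values come from growth of compound-treated mutant yeast normalised to vehicle-treated controls.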
A short description of test [6]: NCI Yeast Anticancer Drug Screen. Data for the mlh1 rad18 strain (AID 175). The note with it: S. cerevisiae mlh1 rad18 strain growth inhibition, stronger effect = higher value. A digest of the protocol: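 Read-out is yeast growth inhibition, calculated against vehicle-only controls. The compound was applied to a strain engineered with DNA damage repair alterations.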
The mark [7] stands for this setting: at 5.0 µM (retest, dose inferred, filed as 0.5).
Setting [8] is: at 50.0 µM (retest, dose inferred, filed as 5.0).

Regarding `CCOC(=O)C1C(C(C)C)C2(C#N)C(=N)OC1(C)C2(C#N)C#N` (configuration not stated), the growth inhibition in test [1] (setting [7]) is 15%; in test [1] (setting [8]), 63%; in test [1] (at 50.0 µM), 44.8%; in test [2] (setting [7]) it was 6%; in test [2] (setting [8]) it was 53%; in test [2] (at 50.0 µM), 52.2%. Further, the growth inhibition in test [3] (setting [7]) is 19%; in test [3] (setting [8]), 58%; in test [3] (at 50.0 µM), 49.8%; in test [4] (setting [7]), 6%; in test [4] (setting [8]), 37%; in test [4] (at 50.0 µM) it was 30.2%. Further, the growth inhibition was 14% in test [5] (setting [7]); 62% in test [5] (setting [8]); 39.5% in test [5] (at 50.0 µM); 18% in test [6] (setting [7]); 72% (active) in test [6] (setting [8]); 42.5% in test [6] (at 50.0 µM).

Consider `C[C@@]1(CO)[C@H](O)CC[C@@]2(C)[C@H]1CC[C@H]1C[C@@H]3C[C@@]12CC[C@@]3(O)COC(=O)CN`, for which the growth inhibition in test [1] (setting [7]) was 0%; in test [1] (setting [8]), 65%; in test [1] (at 50.0 µM), 97.3% (active); in test [2] (setting [7]), -1%; in test [2] (setting [8]) it was 98% (active); in test [2] (at 50.0 µM) it was 57.1%. Besides, the growth inhibition in test [3] (setting [7]) is -1%; in test [3] (setting [8]), 46%; in test [3] (at 50.0 µM), 61.6%; in test [4] (setting [7]) it was -12%; in test [4] (setting [8]) it was 49%; in test [4] (at 50.0 µM), 22.9%. In addition, the growth inhibition in test [5] (setting [7]) is 11%; in test [5] (setting [8]) it was 33%; in test [5] (at 50.0 µM), 91.7% (active); in test [6] (setting [7]) it was 6%; in test [6] (setting [8]), 97% (active); in test [6] (at 50.0 µM), 93.8% (active).

`COc1cc(N(CCC#N)CCC#N)ccc1/C(N=Nc1ccc([N+](=O)[O-])cc1)=N/NC(=O)c1cc(Br)ccc1O`: the growth inhibition was 6% in test [1] (setting [7]); 27% in test [1] (setting [8]); 63% in test [1] (at 50.0 µM); 14% in test [2] (setting [7]); 42% in test [2] (setting [8]); 44.6% in test [2] (at 50.0 µM). The growth inhibition was -6% in test [3] (setting [7]); 35% in test [3] (setting [8]); 40.6% in test [3] (at 50.0 µM); 10% in test [4] (setting [7]); 11% in test [4] (setting [8]); 55.1% in test [4] (at 50.0 µM). In addition, the growth inhibition in test [5] (setting [7]) was 8%; in test [5] (setting [8]), 48%; in test [5] (at 50.0 µM), 51%; in test [6] (setting [7]) it was 15%; in test [6] (setting [8]), 37%; in test [6] (at 50.0 µM), 46.1%.

With `O=C(c1ccccc1)c1cc2ccccc2oc1=O`, the growth inhibition in test [1] (setting [7]) is 1%; in test [1] (setting [8]) it was 71% (active); in test [1] (at 50.0 µM) it was 63.1%; in test [2] (setting [7]), 5%; in test [2] (setting [8]), 35%; in test [2] (at 50.0 µM) it was 13.3%. The growth inhibition was 1% in test [3] (setting [7]); 63% in test [3] (setting [8]); 60.5% in test [3] (at 50.0 µM); 4% in test [4] (setting [7]); 52% in test [4] (setting [8]); 37.8% in test [4] (at 50.0 µM). Also, the growth inhibition in test [5] (setting [7]) is -6%; in test [5] (setting [8]) it was 61%; in test [5] (at 50.0 µM), 10.8%; in test [6] (setting [7]) it was 9%; in test [6] (setting [8]), 81% (active); in test [6] (at 50.0 µM), 79% (active).

For the compound `O=C(Nc1ccc(Cl)c(Cl)c1)Nc1ccccc1O`, the growth inhibition is 5% in test [1] (setting [7]); 50% in test [1] (setting [8]); 46.2% in test [1] (at 50.0 µM); 6% in test [2] (setting [7]); 35% in test [2] (setting [8]); 39.9% in test [2] (at 50.0 µM). The growth inhibition in test [3] (setting [7]) was 0%; in test [3] (setting [8]) it was 31%; in test [3] (at 50.0 µM), 48.8%; in test [4] (setting [7]), 12%; in test [4] (setting [8]) it was 39%; in test [4] (at 50.0 µM), 53.3%. The growth inhibition is 46% in test [5] (setting [7]); 78% (active) in test [5] (setting [8]); 64% in test [5] (at 50.0 µM); 1% in test [6] (setting [7]); 54% in test [6] (setting [8]); 76.2% (active) in test [6] (at 50.0 µM).

Take `Nc1cc(-c2ccccc2)ccc1O`: the growth inhibition in test [1] (setting [7]) is 5%; in test [1] (setting [8]) it was 63%; in test [1] (at 50.0 µM), 98.7% (active); in test [2] (setting [7]), -2%; in test [2] (setting [8]) it was 80% (active); in test [2] (at 50.0 µM) it was 97.9% (active). For the same compound, the growth inhibition was 5% in test [3] (setting [7]); 37% in test [3] (setting [8]); 93.6% (active) in test [3] (at 50.0 µM); -3% in test [4] (setting [7]); 6% in test [4] (setting [8]); 79.1% (active) in test [4] (at 50.0 µM). The growth inhibition in test [5] (setting [7]) is 0%; in test [5] (setting [8]), 29%; in test [5] (at 50.0 µM), 99.1% (active); in test [6] (setting [7]), 8%; in test [6] (setting [8]) it was 89% (active); in test [6] (at 50.0 µM) it was 99.5% (active).

As to `O=C1C=Cc2ccccc2/C1=C/c1nc(-c2ccccc2)oc1O`, the growth inhibition in test [1] (setting [7]) is -2%; in test [1] (setting [8]), 97% (active); in test [1] (at 50.0 µM) it was 89.5% (active); in test [2] (setting [7]) it was -15%; in test [2] (setting [8]), 98% (active); in test [2] (at 50.0 µM), 91.8% (active). Also, the growth inhibition in test [3] (setting [7]) is 17%; in test [3] (setting [8]) it was 97% (active); in test [3] (at 50.0 µM), 49.5%; in test [4] (setting [7]), 2%; in test [4] (setting [8]) it was 97% (active); in test [4] (at 50.0 µM), 86.5% (active). Besides, the growth inhibition was 0% in test [5] (setting [7]); 98% (active) in test [5] (setting [8]); 92.7% (active) in test [5] (at 50.0 µM); 5% in test [6] (setting [7]); 97% (active) in test [6] (setting [8]); 90% (active) in test [6] (at 50.0 µM).

Consider `COC1CC(C)C(OC)c2cc(O)cc(c2O)NC(=O)/C(C)=C/C=C\C(C)C(OC(N)=O)/C(C)=C\C(C)C1OC` (configuration not stated), for which the growth inhibition in test [1] (setting [7]) was 94% (active); in test [1] (setting [8]), 97% (active); in test [1] (at 50.0 µM), 91.2% (active); in test [2] (setting [7]), 95% (active); in test [2] (setting [8]), 97% (active); in test [2] (at 50.0 µM), 92.5% (active). Besides, the growth inhibition is 97% (active) in test [3] (setting [7]); 98% (active) in test [3] (setting [8]); 91.3% (active) in test [3] (at 50.0 µM); 88% (active) in test [4] (setting [7]); 95% (active) in test [4] (setting [8]); 89.8% (active) in test [4] (at 50.0 µM). For the same compound, the growth inhibition in test [5] (setting [7]) was 97% (active); in test [5] (setting [8]) it was 98% (active); in test [5] (at 50.0 µM) it was 90.7% (active); in test [6] (setting [7]), 96% (active); in test [6] (setting [8]) it was 97% (active); in test [6] (at 50.0 µM) it was 90% (active).

Turning to `COC(=O)c1cc([N+](=O)[O-])cc([N+](=O)[O-])c1Cl`, the growth inhibition in test [1] (setting [7]) is 99% (active); in test [1] (setting [8]) it was 99% (active); in test [1] (at 50.0 µM), 91.2% (active); in test [2] (setting [7]), 99% (active); in test [2] (setting [8]), 99% (active); in test [2] (at 50.0 µM), 93.2% (active). In addition, the growth inhibition in test [3] (setting [7]) was 100% (active); in test [3] (setting [8]), 99% (active); in test [3] (at 50.0 µM), 93.7% (active); in test [4] (setting [7]), 77% (active); in test [4] (setting [8]) it was 99% (active); in test [4] (at 50.0 µM), 92.4% (active). In addition, the growth inhibition in test [5] (setting [7]) was 99% (active); in test [5] (setting [8]), 99% (active); in test [5] (at 50.0 µM), 92.8% (active); in test [6] (setting [7]) it was 100% (active); in test [6] (setting [8]) it was 99% (active); in test [6] (at 50.0 µM), 92.2% (active).

The values above are taken from PubChem BioAssay (NCI).
